Assay results taken from PubChem BioAssay AID1159580 (chemical genetic matrix, 2015).
Screen size: about 5,500 compounds; about 2,000 (36%) were called active. Another 18% or so got no clear call; they are omitted. No stated cut-off is given here; in the data, active means normalized growth mostly below about 0.91 (no sharp cut-off); inconclusive means no clear call, values can overlap the other calls; inactive means mostly above about 0.92. The list shows a part of the results.

Assay: chemical genetic growth profiling, strain panel (AID 1159580);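 further: tested at 20 µM; growth read once vehicle control cultures reached saturation at 30 °C; 1 = growth at the plate median or of vehicle wells; lower values mean less growth of the strain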
Conditions: S. cerevisiae deletion strains, growth OD
[1] = locus YAL040C, strain CLN3, hits give low values
[2] = locus YDR363W, strain ESC2, hits give low values
[3] = locus YER002W, strain NOP16, hits give low values
[4] = locus YGR078C, strain PAC10, hits give low values
[5] = locus YMR263W, strain SAP30, hits give low values
[6] = locus YMR307W, strain GAS1, hits give low values
[7] = locus YNL128W, strain TEP1, hits give low values
[8] = locus YNL175C, strain NOP13, hits give low values
[9] = locus YNL197C, strain WHI3, hits give low values
[10] = locus YNL224C, strain SQS1, hits give low values
[11] = locus YOR083W, strain WHI5 (second series), hits give low values
[12] = locus YPL241C, strain CIN2, hits give low values

Measured: normalized growth

CC(=O)O[C@]1(C(C)=O)CC[C@H]2[C@@H]3C=C(Cl)C4=CC(=O)[C@@H]5C[C@@H]5[C@]4(C)[C@H]3CC[C@@]21C
inactive: [1] 0.994 | [2] 0.976 | [3] 1.02 | [4] 0.985 | [5] 0.993 | [6] 0.975 | [7] 0.993 | locus YNL153C, strain GIM3, hits give low values 1.05 | [8] 1.03 | [9] 0.966 | [10] 0.975 | locus YNL322C, strain KRE1, hits give low values 0.988 | [11] 0.979 | locus YPL055C, strain LGE1, hits give low values 1 | [12] 1

Nc1nc2c(ncn2COC(CO)CO)c(=O)[nH]1
inactive: [1] 1.05 | locus YCL061C, strain MRC1 (second series), hits give low values 1.01 | locus YDR150W, strain NUM1, hits give low values 1.01 | [2] 1.03 | [3] 1.01 | [4] 0.999 | [5] 1.01 | [6] 0.99 | [7] 0.992 | [8] 1.01 | [9] 1.01 | [10] 0.997 | [11] 1.03 | [12] 1.01
